This is one part of a sample in which hits are shown more often than they occur.
TbPYK inhibitor: T. brucei pyruvate kinase inhibition; 0.12% of 410,000 active; TbPYK enzyme, Kinase-Glo Plus ATP luminescence, 45 min; Potency, µM (doses to about 76.8 µM), for the others: at the highest dose activity, negative = inhibition, usual class: inhibitors; further: potency means the concentration at half of the fitted maximal effect; on the % scale 0 is the no-effect control and ±100 the full control effect; nearly all actives have a fitted effect of over 50% in size
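Assay buffer: 50 mM TEA pH 7.2, 100 mM KCl, 10 mM MgCl2, 0.05% BSA, 0.01% Tween-20. Pyruvate kinase from T. brucei plus substrate met compound, then ADP (130 uM final). Luminescence was read post 45 min RT.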
Giardia FBPA inh: blocks Giardia fructose-bisphosphate aldolase activity | 0.71% of 290,000 active | A8B2U2 | Potency, µM (doses to about 59.6 µM), for the others: at the highest dose activity, negative = inhibition, usual class: inhibitors | AID 2451 | purified Giardia FBPA; further: potency means the concentration at half of the fitted maximal effect; on the % scale 0 is the no-effect control and ±100 the full control effect; nearly all actives have a fitted effect of over 55% in size
Target sequence (A8B2U2 whole entry, looked up): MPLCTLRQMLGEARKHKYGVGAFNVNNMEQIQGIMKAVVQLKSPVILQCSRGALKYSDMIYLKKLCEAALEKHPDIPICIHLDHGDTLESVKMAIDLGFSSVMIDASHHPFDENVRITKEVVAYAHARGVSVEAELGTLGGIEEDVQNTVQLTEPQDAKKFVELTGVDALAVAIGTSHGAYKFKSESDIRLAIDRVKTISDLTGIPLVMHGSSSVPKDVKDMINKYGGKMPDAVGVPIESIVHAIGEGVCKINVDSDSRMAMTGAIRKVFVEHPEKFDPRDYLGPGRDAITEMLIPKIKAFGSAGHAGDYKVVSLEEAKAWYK
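Giardia FBPA (40 nM reagent) was preincubated 10 min at RT with compound (up to 57.5 uM final), then substrate plus GAPDH/TPI/NAD/arsenate coupling system with diaphorase/resazurin was added; resorufin fluorescence (525/598 nm) was read after 20 min.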
Shiga toxin inh: Shiga toxin inhibition | 9.2% of 290,000 active | Vero cells, Shiga toxin protein synthesis inhibition reporter | AID 2315 | inhibition, % at 38.7 µM; in the data active means inhibition mostly above about 28%, no sharp cut-off; inactive means mostly below about 43%; further: 0% is about no effect
LmPK inh: LmPK (Leishmania mexicana) enzyme inhibition; purified LmPK, Kinase-Glo ATP luminescence, 1 h; Q27686; AID 1721; 0.37% of 290,000 active; Potency, µM (top dose mostly 57.5 µM), for the others: at the top dose activity change, negative = inhibition, usual class: inhibitors; further: potency means the concentration at half of the fitted maximal effect; on the % scale 0 is the no-effect control and ±100 the full control effect
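Kinase-Glo luminescence read after 1 h RT reaction of 0.1 nM LmPK with 0.5 mM PEP and 0.1 mM ADP. Activity scaled between uninhibited and enzyme-free controls.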
RE007 growth inh: less growth of the S. pombe RE007 Vpr strain; S. pombe RE007 Vpr strain, BacTiter-Glo ATP luminescence, 24 h; Potency, µM (series often up to 92.2 µM), inactives show at the highest dose activity change, negative = less growth, most hits filed as inhibitors; 0.21% of 360,000 active; AID 651644; active means well fitted falling curve with a large enough effect; inconclusive means small, poorly fitted or top-dose-only effect; inactive means no such curve, though single readings can be large or run the other way; further: potency means the concentration at half of the fitted maximal effect; on the % scale 0 is the no-effect control and ±100 the full control effect; nearly all actives have a fitted effect of over 50% in size
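Fission yeast RE007 carrying one integrated HIV-1 vpr copy, seeded at OD 0.01 in PMG+AL medium with 23 nL pinned compound. Grown 24 h at 30 degrees; viability read by BacTiter-Glo luminescence after 5 min.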
Cycloheximide cs: affects cycloheximide protein synthesis inhibition readout, counter-screen; cell reporter, cycloheximide protein synthesis inhibition counterscreen; max response, %; 12% of 300,000 active; AID 2314; in the data active means max response mostly above about 13%, no sharp cut-off; inactive means mostly below about 14%; further: read at 38.3 µM for the half of the compounds with a filed dose; 0% is about no effect
Starred values were filed as active, the others as inactive; ? = inconclusive; . = not tested or not shown. Unless noted, the call rests on the fitted dose curve; in most records, active means well fitted curve in the direction sought with a large enough effect; inconclusive means small, poorly fitted or top-dose-only effect, or another doubt; inactive means no such curve, though single readings can be large; an effect the other way counts as inactive or inconclusive.

SMILES	TbPYK inhibitor	Giardia FBPA inh	Shiga toxin inh	LmPK inh	RE007 growth inh	Cycloheximide cs
COc1cc(NC(=O)c2cccs2)c(C(=O)OCC(=O)c2cc(C)n(-c3ccccc3)c2C)cc1OC	2%	-3%	66*	-6%	-2%	43*
COc1ccc(Oc2ccc(-c3ccn[nH]3)cc2)cc1	0%	2%	77*	4%	4%	32*
O=C(CCn1c(=O)oc2ccccc21)Nc1ccccc1	-18%	6%	13	3%	28%	-7
CC1CCN(c2nc(-c3cccnc3)nc3scc(-c4ccccc4)c23)CC1	-8%	7%	12	3%	1%	-3
NC(=S)c1ccc[n+]([C@@H]2O[C@@H](COP(=O)([O-])OP(=O)(O)OC[C@H]3O[C@@H](n4cnc5c(N)ncnc54)[C@H](OP(=O)(O)O)[C@H]3O)C(O)C2O)c1 (some centres not stated)	.	1%	.	.	.	.
CN(C)c1ccc(/C=N/N2C(=O)c3ccccc3C2=O)cc1	-12%	2%	76*	?	23%	55*
Cc1ccc2oc(C(=O)NCCC3CCCCO3)c(C)c2c1 (configuration not stated)	-13%	.	63*	-3%	-9%	26*
BrC(=C\c1ccccc1)/C=N/Nc1ccc2nncn2n1	1%	0%	18	-1%	16%	11
CCOC(=O)c1ccccc1NC(=O)c1nn(C)c2c1COc1ccccc1-2	-3%	.	.	.	.	.
Nc1nonc1C(=O)N/N=C\c1cc2c(cc1Cl)OCO2	-9%	.	42*	-14%	-10%	44*
CCCCCCCSc1nsc(N)n1	-15%	-4%	65*	-1%	-19%	3
CCOc1ccc(/C=C/C(=O)c2ccccc2)cc1OC	2%	-3%	80*	-7%	-19%	56*
O=C(CSc1nc2ccccc2s1)CSc1nc2ccccc2s1	-1%	-8%	-19	-2%	4%	-1
CCCCCCOc1ccc(OCC(O)CN2C(=O)NC(C)(C)C2=O)cc1 (configuration not stated)	1%	5%	175*	8%	-12%	43*
O=C(Nc1ccc2c(c1)OCO2)C1CCCCC1	-9%	5%	38*	1%	-15%	33*
CCOc1ccc(C(=O)Cc2cc3cccc(OC)c3oc2=O)cc1	0%	11%	-4	0%	1%	-2
C/C(CC(=O)Nc1ccc2c(c1)OCCO2)=N\NC(=O)c1ccccn1	0%	?	13	-2%	2%	11
O=C(COC(=O)Cc1ccsc1)Nc1cccc(F)c1	1%	.	.	.	-20%	.
COc1ccc(C)cc1NC(=O)Nc1ccncc1	5%	.	-12	-6%	-17%	2
N#C/C(=N\Nc1ccc(S(=O)(=O)N2CCOCC2)cc1)C(N)=S	-21%	?	1	-5%	35%	-1
COc1ccc(/C=N/NC(=O)c2ccoc2C)cc1CN1CCN(c2ccc(F)cc2)CC1	11%	18%	51*	-2%	-7%	45*
COC(CSc1nc(N)c2c3c(sc2n1)CN(C)CC3)OC	-10%	?	42	-2%	.	31*
O=C(C[C@H]1C/C=C\C[C@H](NC(=O)OCC2c3ccccc3-c3ccccc32)C(=O)OC[C@@H]2CCCN2C1=O)NCCO	4%	.	.	.	-3%	.
O=C(CCNC(=O)c1ccccc1Cl)NCC1COc2ccccc2O1 (configuration not stated)	-1%	.	.	.	5%	.
CN(C)CCn1c2ccccc2c2nc3ccc([N+](=O)[O-])cc3cc21	-1%	-16%	39*	1%	-15%	16*
SMILES	TbPYK inhibitor	Giardia FBPA inh	Shiga toxin inh	LmPK inh	RE007 growth inh	Cycloheximide cs
COc1ccc(C(CC(=O)Nc2cc([N+](=O)[O-])ccc2OC)c2ccccc2)cc1 (configuration not stated)	-1%	-1%	-6	0%	.	-4
COc1ccc(NC(=O)c2cc(-c3ccc(F)cc3OC)n[nH]2)c(C)c1	-8%	.	.	.	4%	.
Cc1ccc(C)c(-c2ccc(=O)n(Cc3c(F)cccc3Cl)n2)c1	0%	-2%	28	4%	4%	16
c1ccc(-n2cnc3cc(NCc4ccco4)ccc32)cc1	1%	-9%	63*	-1%	9%	35*
Cn1ncc2c(Nc3ccc4ccccc4c3)ncnc21	0%	-9%	81*	-3%	-18%	33*
O=C(CS(=O)(=O)c1cccc2nsnc12)Nc1ccccc1Cl	-3%	.	.	.	.	.
Cc1ccc(C(=O)NCc2ccco2)cc1	-1%	-1%	37	-9%	2%	18*
CCCc1ccc(C(C)NC(=O)c2cnccn2)cc1 (configuration not stated)	-2%	-1%	1	1%	3%	-2
CCC(=O)N1CCN(c2ccc(NC(=O)c3ccc4ccccc4c3)cc2)CC1	4%	-5%	21	-3%	-7%	8
Cc1nc2nc(-c3ccc(F)cc3)cn2nc1C	?	5%	31	?	.	32*
Oc1cccc(/C=N/N=C/c2cccc(O)c2O)c1O	-13%	-15%	18	3%	-14%	30*
COc1ccc(NC(=O)N2CCCc3ccccc32)c(OC)c1	-4%	7%	44	0%	2%	17*
CCOC(=O)c1c(C)oc2c1c(C(c1cccnc1)N1CCN(C)CC1)c(O)c1ccccc12 (configuration not stated)	.	?	156*	-4%	.	53*
COc1ccc(C(=O)OCCN2CCN(C3=NS(=O)(=O)c4ccccc43)CC2)cc1OC	-1%	.	-3	1%	17%	4
CC(C)(C)NC(=O)c1ccc(COc2ccc(Cl)cc2Cl)o1	-3%	-2%	19	3%	-16%	-2
Cc1cc(/C=N/n2cnnc2)c(C)n1-c1ccc(OCc2ccc(Cl)cc2Cl)cc1	7%	1%	-20	-5%	-17%	-11
Cc1ccc2nc(-c3ccc(NC(=O)C4CCCO4)cc3)[nH]c2c1 (configuration not stated)	0%	-8%	44	-25%	8%	55*
O=C(NCc1ccccn1)C1COc2ccccc2O1 (configuration not stated)	-2%	0%	-9	1%	0%	-2
CCCC1Cc2nc(Cl)c(C#N)cc2CO1 (configuration not stated)	-4%	-1%	-10	-4%	-1%	-2
COc1ccc(NS(=O)(=O)c2ccc(N3CCOCC3)c(N)c2)cc1	-1%	.	.	.	4%	.
Cc1ccccc1NC(=O)C1Cc2ccccc2C(=O)O1 (configuration not stated)	-1%	2%	17	-1%	-1%	14*
Cc1ccc(CSc2nnc(SCC(=O)N/N=C/c3ccccc3OCC(=O)O)s2)cc1	1%	5%	44*	5%	5%	21*
O=C(O)c1ccc(OCc2ccc(C(=O)O)o2)cc1	4%	-1%	32	-7%	-12%	15*
COc1ccc(C(=O)/C=C/c2ccc(O)cc2)cc1	-2%	12%	87*	-14%	-20%	37*
CCOP(=O)(c1ccccc1)C(O)c1ccc(Br)cc1 (configuration not stated)	-10%	4%	-6	0%	0%	-3

Bioassay records deposited in PubChem BioAssay by National Center for Advancing Translational Sciences (NCATS).
